What all share (test): DAPPL (digital affinity profiling via proximity ligation, sequencing); 10 mM Tris-HCl pH 7.5, 50 mM NaCl, 1 mM DTT, 4% glycerol, room temperature, 30 min; GST-TFs on glutathione beads, 16-mer random dsDNA library, 0.1% formaldehyde crosslink after washing; high values mean tight binding
Settings in all cases: protein: recombinant; tags: N-terminal GST; dsDNA, one strand shown

The target in one experiment is T1, FLI1 (Homo sapiens, UniProt Q01543 1-452).
T1 sequence: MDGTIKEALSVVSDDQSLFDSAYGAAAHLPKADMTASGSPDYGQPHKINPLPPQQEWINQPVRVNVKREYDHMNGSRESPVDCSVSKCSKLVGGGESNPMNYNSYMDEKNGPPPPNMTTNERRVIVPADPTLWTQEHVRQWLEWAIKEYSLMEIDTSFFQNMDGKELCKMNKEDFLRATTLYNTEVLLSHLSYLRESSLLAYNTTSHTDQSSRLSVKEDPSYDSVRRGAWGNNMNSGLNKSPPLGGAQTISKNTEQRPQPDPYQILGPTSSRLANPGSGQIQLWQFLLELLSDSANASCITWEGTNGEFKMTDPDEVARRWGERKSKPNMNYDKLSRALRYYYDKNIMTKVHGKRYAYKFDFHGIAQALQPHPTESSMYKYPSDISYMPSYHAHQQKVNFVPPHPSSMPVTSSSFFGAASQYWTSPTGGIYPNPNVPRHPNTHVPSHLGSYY
An outline of the steps:
(§1)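 Binding signal is defined as a hexamer's read frequency for one factor over its frequency for the tag-only sample. To obtain reads, GST-fused human transcription factors were expressed in yeast, captured on glutathione beads, barcoded with DNA and pooled with that sample. Pools met 200 nmole of a 16-mer random double-stranded DNA library in Tris/NaCl/DTT/glycerol buffer for 30 min at room temperature before washing, 0.1% formaldehyde crosslinking, proximity ligation (BsaI/T4 ligase, 1 h, 37 °C), PCR and Illumina NextSeq500 sequencing.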

A further experiment concerns the target T2, ELK1 (Homo sapiens, UniProt P19419 1-428).
T2 sequence: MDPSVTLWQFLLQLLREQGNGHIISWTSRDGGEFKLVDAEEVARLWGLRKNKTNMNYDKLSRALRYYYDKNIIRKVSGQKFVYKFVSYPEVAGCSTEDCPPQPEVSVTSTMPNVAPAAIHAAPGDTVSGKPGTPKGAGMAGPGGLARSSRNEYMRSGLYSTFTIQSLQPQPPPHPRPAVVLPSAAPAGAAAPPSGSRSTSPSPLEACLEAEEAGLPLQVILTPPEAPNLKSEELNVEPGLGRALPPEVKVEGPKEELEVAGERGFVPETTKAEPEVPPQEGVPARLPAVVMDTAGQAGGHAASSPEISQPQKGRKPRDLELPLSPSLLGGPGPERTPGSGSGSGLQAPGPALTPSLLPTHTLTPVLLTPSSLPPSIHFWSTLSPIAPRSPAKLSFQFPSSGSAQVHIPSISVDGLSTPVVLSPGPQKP
An outline of the steps: as §1

For the next experiment, the target named is T3, GABPA (Homo sapiens, UniProt Q06546 1-454).
T3 sequence: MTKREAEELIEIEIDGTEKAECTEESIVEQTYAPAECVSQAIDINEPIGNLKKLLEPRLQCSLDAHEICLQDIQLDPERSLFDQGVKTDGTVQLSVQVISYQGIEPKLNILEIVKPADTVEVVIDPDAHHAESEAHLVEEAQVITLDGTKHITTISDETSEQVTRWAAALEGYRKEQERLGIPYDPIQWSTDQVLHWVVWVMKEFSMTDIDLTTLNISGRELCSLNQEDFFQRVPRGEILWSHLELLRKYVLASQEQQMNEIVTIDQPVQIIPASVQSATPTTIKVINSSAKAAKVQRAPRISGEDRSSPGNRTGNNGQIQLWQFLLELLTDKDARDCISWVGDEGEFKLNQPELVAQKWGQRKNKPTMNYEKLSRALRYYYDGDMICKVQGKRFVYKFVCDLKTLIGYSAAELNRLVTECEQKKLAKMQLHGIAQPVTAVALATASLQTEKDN
In outline: as §1

The next experiment has as its target T4, ERG (Homo sapiens, UniProt P11308 1-479).
T4 sequence: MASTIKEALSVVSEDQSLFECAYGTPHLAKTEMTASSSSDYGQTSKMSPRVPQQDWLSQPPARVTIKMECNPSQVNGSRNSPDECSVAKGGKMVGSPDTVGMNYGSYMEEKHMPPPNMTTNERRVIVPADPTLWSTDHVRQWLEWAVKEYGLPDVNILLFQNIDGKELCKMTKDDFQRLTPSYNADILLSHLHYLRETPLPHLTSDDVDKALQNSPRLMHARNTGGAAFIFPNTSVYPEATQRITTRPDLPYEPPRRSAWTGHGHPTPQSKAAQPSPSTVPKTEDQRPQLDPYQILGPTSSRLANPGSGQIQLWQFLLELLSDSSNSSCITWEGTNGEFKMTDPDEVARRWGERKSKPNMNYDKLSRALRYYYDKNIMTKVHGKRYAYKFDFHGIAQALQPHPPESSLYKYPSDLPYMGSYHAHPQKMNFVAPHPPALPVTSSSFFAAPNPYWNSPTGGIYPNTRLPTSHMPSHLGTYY
An outline of the steps:
as §1

In another experiment the target is ELF1 (Homo sapiens, UniProt P32519 1-619). An outline of the steps:
as §1

The next experiment deals with T5, EHF (Homo sapiens, UniProt Q9NZC4 1-300).
T5 sequence: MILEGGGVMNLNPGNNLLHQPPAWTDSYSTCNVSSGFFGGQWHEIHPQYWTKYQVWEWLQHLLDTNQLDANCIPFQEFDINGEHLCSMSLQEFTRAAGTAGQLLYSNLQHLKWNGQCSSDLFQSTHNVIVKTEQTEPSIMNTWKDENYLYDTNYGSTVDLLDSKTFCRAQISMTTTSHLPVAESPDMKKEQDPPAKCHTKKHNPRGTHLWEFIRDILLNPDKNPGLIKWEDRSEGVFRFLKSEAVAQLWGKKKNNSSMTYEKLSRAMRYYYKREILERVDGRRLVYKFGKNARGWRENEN
In outline:
as §1

The target of another experiment is SPI1 (Homo sapiens, UniProt P17947 1-270). An outline of the steps:
as §1

A further experiment has as its target SPIB (Homo sapiens, UniProt Q01892 1-262). In outline:
as §1

The target in the next experiment is T6, ELK3 (Homo sapiens, UniProt P41970 1-407).
T6 sequence: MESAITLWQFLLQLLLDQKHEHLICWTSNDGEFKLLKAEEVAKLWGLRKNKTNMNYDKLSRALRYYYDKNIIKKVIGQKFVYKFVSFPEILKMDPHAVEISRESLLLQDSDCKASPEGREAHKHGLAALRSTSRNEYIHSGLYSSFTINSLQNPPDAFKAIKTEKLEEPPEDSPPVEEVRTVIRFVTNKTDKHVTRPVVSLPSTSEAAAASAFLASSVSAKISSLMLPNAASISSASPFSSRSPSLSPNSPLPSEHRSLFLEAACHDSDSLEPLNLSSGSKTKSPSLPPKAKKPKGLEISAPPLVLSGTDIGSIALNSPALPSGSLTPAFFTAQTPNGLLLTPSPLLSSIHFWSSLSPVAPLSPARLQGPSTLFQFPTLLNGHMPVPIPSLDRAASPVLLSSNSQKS
In outline:
as §1

ELF1, sequence (P32519 whole entry): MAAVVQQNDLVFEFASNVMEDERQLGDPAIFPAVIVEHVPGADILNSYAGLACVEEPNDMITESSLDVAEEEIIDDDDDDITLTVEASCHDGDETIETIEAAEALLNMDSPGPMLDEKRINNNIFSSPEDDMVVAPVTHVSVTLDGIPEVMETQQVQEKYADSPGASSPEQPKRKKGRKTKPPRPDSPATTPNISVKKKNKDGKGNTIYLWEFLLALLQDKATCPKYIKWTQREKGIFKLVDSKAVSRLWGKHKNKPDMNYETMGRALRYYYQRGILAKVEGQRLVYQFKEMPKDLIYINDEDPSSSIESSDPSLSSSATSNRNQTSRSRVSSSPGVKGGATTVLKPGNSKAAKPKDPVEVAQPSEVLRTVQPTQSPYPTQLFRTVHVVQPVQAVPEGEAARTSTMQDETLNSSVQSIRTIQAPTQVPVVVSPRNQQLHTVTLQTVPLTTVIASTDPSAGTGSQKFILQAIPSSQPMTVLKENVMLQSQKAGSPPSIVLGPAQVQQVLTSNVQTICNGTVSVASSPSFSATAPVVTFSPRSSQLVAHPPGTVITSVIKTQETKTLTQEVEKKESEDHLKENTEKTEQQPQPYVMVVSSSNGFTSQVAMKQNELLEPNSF
SPIB, sequence (Q01892 whole entry): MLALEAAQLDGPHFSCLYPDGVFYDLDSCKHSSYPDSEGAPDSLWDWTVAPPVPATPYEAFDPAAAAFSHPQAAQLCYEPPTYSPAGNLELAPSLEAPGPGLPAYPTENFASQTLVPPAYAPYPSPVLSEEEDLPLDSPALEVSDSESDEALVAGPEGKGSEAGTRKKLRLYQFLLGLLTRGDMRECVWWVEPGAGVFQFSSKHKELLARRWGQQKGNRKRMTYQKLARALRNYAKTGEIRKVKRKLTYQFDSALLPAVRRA

In the case of TTAGCT, the binding signal with FLI1 was 1.13 fold enrichment (6-mer frequency, TF over GST control); in the experiment with ELK1, 1.21 fold enrichment (6-mer frequency, TF over GST control); in the experiment with GABPA it was 1.23 fold enrichment (6-mer frequency, TF over GST control); with ERG it was 1.15 fold enrichment (6-mer frequency, TF over GST control); with ELF1, 1.27 fold enrichment (6-mer frequency, TF over GST control); with EHF it was 1.2 fold enrichment (6-mer frequency, TF over GST control). Besides, the binding signal in the experiment with SPI1 is 1.2 fold enrichment (6-mer frequency, TF over GST control); with SPIB it was 1.19 fold enrichment (6-mer frequency, TF over GST control); with ELK3, 1.18 fold enrichment (6-mer frequency, TF over GST control).
As for CAATTT, the binding signal in the experiment with FLI1 is 1.26 fold enrichment (6-mer frequency, TF over GST control); with ELK1, 1.35 fold enrichment (6-mer frequency, TF over GST control); with GABPA, 1.37 fold enrichment (6-mer frequency, TF over GST control); in the experiment with ERG, 1.43 fold enrichment (6-mer frequency, TF over GST control); with ELF1, 1.29 fold enrichment (6-mer frequency, TF over GST control); with EHF, 1.28 fold enrichment (6-mer frequency, TF over GST control). The binding signal with SPI1 is 1.32 fold enrichment (6-mer frequency, TF over GST control); with SPIB it was 1.43 fold enrichment (6-mer frequency, TF over GST control); with ELK3 it was 1.12 fold enrichment (6-mer frequency, TF over GST control).
Turning to CCGCTC, the binding signal in the experiment with FLI1 is 1.53 fold enrichment (6-mer frequency, TF over GST control); in the experiment with ELK1, 1.52 fold enrichment (6-mer frequency, TF over GST control); with GABPA, 1.39 fold enrichment (6-mer frequency, TF over GST control); with ERG, 1.47 fold enrichment (6-mer frequency, TF over GST control); with ELF1, 1.58 fold enrichment (6-mer frequency, TF over GST control); in the experiment with EHF it was 1.54 fold enrichment (6-mer frequency, TF over GST control). For the same sequence, the binding signal was 1.48 fold enrichment (6-mer frequency, TF over GST control) in the experiment with SPI1; 1.59 fold enrichment (6-mer frequency, TF over GST control) in the experiment with SPIB; 1.49 fold enrichment (6-mer frequency, TF over GST control) in the experiment with ELK3.
For the sequence ACGCTA, the binding signal with FLI1 is 1.14 fold enrichment (6-mer frequency, TF over GST control); with ELK1, 1.18 fold enrichment (6-mer frequency, TF over GST control); with GABPA, 1.14 fold enrichment (6-mer frequency, TF over GST control); with ERG, 1.2 fold enrichment (6-mer frequency, TF over GST control); with ELF1 it was 1.15 fold enrichment (6-mer frequency, TF over GST control); with EHF, 1.1 fold enrichment (6-mer frequency, TF over GST control). Also, the binding signal in the experiment with SPI1 was 1.19 fold enrichment (6-mer frequency, TF over GST control); in the experiment with SPIB, 1.07 fold enrichment (6-mer frequency, TF over GST control); with ELK3 it was 1.27 fold enrichment (6-mer frequency, TF over GST control).
Regarding ACCGAT, the binding signal with FLI1 is 1.14 fold enrichment (6-mer frequency, TF over GST control); in the experiment with ELK1 it was 1.12 fold enrichment (6-mer frequency, TF over GST control); with GABPA it was 1.2 fold enrichment (6-mer frequency, TF over GST control); with ERG, 1.07 fold enrichment (6-mer frequency, TF over GST control); with ELF1, 1.17 fold enrichment (6-mer frequency, TF over GST control); in the experiment with EHF it was 1.16 fold enrichment (6-mer frequency, TF over GST control). Besides, the binding signal in the experiment with SPI1 was 1.1 fold enrichment (6-mer frequency, TF over GST control); with SPIB, 1.13 fold enrichment (6-mer frequency, TF over GST control); in the experiment with ELK3, 1.04 fold enrichment (6-mer frequency, TF over GST control).
As to TACTCC, the binding signal in the experiment with FLI1 was 1.3 fold enrichment (6-mer frequency, TF over GST control); with ELK1, 1.2 fold enrichment (6-mer frequency, TF over GST control); with GABPA, 1.49 fold enrichment (6-mer frequency, TF over GST control); with ERG it was 1.35 fold enrichment (6-mer frequency, TF over GST control); with ELF1, 1.37 fold enrichment (6-mer frequency, TF over GST control); with EHF, 1.26 fold enrichment (6-mer frequency, TF over GST control). The binding signal with SPI1 was 1.24 fold enrichment (6-mer frequency, TF over GST control); with SPIB it was 1.23 fold enrichment (6-mer frequency, TF over GST control); with ELK3, 1.44 fold enrichment (6-mer frequency, TF over GST control).
Take TACTCA: the binding signal with FLI1 is 1.14 fold enrichment (6-mer frequency, TF over GST control); with ELK1 it was 1.24 fold enrichment (6-mer frequency, TF over GST control); with GABPA, 1.2 fold enrichment (6-mer frequency, TF over GST control); in the experiment with ERG, 1.19 fold enrichment (6-mer frequency, TF over GST control); with ELF1 it was 1.19 fold enrichment (6-mer frequency, TF over GST control); with EHF it was 1.3 fold enrichment (6-mer frequency, TF over GST control). Further, the binding signal was 1.14 fold enrichment (6-mer frequency, TF over GST control) in the experiment with SPI1; 1.36 fold enrichment (6-mer frequency, TF over GST control) with SPIB; 1.2 fold enrichment (6-mer frequency, TF over GST control) in the experiment with ELK3.
